The source of these data is PubChem BioAssay (NCATS).

The target of experiment [1] is Calcium and integrin-binding protein 1 (Homo sapiens) (UniProt Q99828). Put plainly: Primary qHTS for Identification of Calcium Integrin Binding Protein 1 (CIB1) Competitor (AID 1508620). Further: potency means the concentration at half of the fitted maximal effect.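 On activity change, negative = inhibition: GST tagged CIB1 binding a fluorescein labelled alphaIIb integrin peptide tracer; top concentration of the series differs between compounds.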 In outline: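 Fluorescence polarization competition: CIB1-GST (1 uM final) preincubated with compound 15 min at room temperature, then FITC-labeled alphaIIb peptide (100 nM final) added for another 15 min. Polarization read at Ex 480/Em 540.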
Chain of Calcium and integrin-binding protein 1 (Homo sapiens) (Q99828 whole entry, looked up): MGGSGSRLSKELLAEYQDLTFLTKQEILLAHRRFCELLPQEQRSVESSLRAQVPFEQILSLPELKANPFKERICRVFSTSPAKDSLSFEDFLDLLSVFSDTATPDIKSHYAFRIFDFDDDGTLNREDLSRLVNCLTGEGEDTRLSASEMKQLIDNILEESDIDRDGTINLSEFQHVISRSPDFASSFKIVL

Experiment [2] shares this target. Put plainly: Confirmatory qHTS for Identification of Calcium Integrin Binding Protein 1 (CIB1) Competitor (AID 1508617). Further: nearly all actives have a fitted effect of over 65% in size. Further: potency means the concentration at half of the fitted maximal effect. In a few lines: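 Binding competition between test compounds and fluorescent alphaIIb peptide for 1 uM CIB1-GST is monitored by FP at 480/540 nm. Final compound range is up to 114 uM; unlabeled peptide serves as reference competitor.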
Experiment [3] in a line: qHTS for Inhibitors of Ubiquitin-specific Protease USP2a Using CHOP2 as the Reporter: K633 Counterscreen (AID 652168). In a few lines: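 Detection-system control: fluorescence of K48-linked DiUb-4IQF substrate (100 nM as added) tracked over time, Ex 525/Em 598, with pinned compounds and no enzyme, in pH 8 Tris buffer containing beta-mercaptoethanol and 0.05% Chaps.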
Experiment [4] has as its target Ubiquitin carboxyl-terminal hydrolase 2 (Homo sapiens) (UniProt O75604). Put plainly: qHTS for Inhibitors of Ubiquitin-specific Protease USP2a Using CHOP2 as the Reporter: K484 Substrate (AID 652173).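 Further: cleavage of internally quenched K48 di-ubiquitin substrate measured as rising fluorescence over time; nearly all actives have a fitted effect of over 70% in size.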 Further: potency means the concentration at half of the fitted maximal effect. In outline: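 Kinetic fluorescence (Ex 525/Em 598) tracked cleavage of an internally quenched K48 di-ubiquitin substrate, added as a 100 nM solution. The enzyme was added as a 5 nM USP2 solution before compound pinning, with no-enzyme controls. Buffer: Tris pH 8, beta-mercaptoethanol, CHAPS.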

Experiment [5] can be described thus: Confirmation and Secondary Assay for Modulators of Hemoglobin Beta Chain Splicing at IVS2 654 locus (AID 910).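 Further: per-well total GFP intensity by laser scanning cytometry after 2-day treatment.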 In outline:
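HeLa cells stably carrying EGFP interrupted by mutant beta-globin IVS2-654 intron (CMV-driven) were treated with compound for 2 days at 37C; corrected splicing was scored as total peak GFP intensity per well (488 nm excitation, 500-520 nm emission).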

Experiment [6] in a line: Confirmation and Secondary Assay for Modulators of Hemoglobin Beta Chain Splicing at IVS2 705 locus (AID 930).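 Further: HeLa cells stably expressing the EGFP-705 splicing reporter; GFP fluorescence per well restored by corrected splicing of the IVS2-705 intron in EGFP.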 In a few lines: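 HeLa EGFP-705 reporter; 500 cells/well, o/n 37C 5% CO2; cpd 2 d; 488 ex/500-520 em laser scan; total peak GFP intensity/well. Ref: 500 nM […] antisense PNA.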
Experiment [7] can be described thus: qHTS Assay for Lipid Storage Modulators (AID 1519; calls by dose curve). The settings on record: Drosophila S3 cells, BODIPY lipid droplet/cell ratio, laser cytometry, cells loaded with oleic acid. In outline:
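Cells seeded at 5,000 per well were treated with compounds over a concentration series and loaded with oleic acid (400 uM, as added). Lipid droplet fluorescence (488 nm excitation, 500-530 nm channel) was read by laser-scanning cytometry and normalized to 20 uM Triacsin C.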

Experiment [8] in a line: qHTS for Inhibitors of Ubiquitin-specific Protease USP2a Using CHOP2 as the Reporter: Cytotox Assay (AID 652170). Further: nearly all actives have a fitted effect of over 70% in size. Further: potency means the concentration at half of the fitted maximal effect. In a few lines: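 Cytotoxicity read as ATP luminescence (CellTiter-Glo) after 72 hr compound treatment at 37 deg C. Cells: HCT116, 600/well in DMEM plus 10% FBS. Normalization between DMSO-treated cells and cell-free wells.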
For experiment [9], the target named is Rap guanine nucleotide exchange factor 3 (Homo sapiens) (UniProt O95398). Put plainly: Confirmatory qHTS for agonist of cAMP-regulated guanine nucleotide exchange factor 3 (EPAC1) (AID 1645881).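 Further: EPAC1 catalysed release of BODIPY-GDP from Rap1B seen as fluorescence loss; nearly all actives have a fitted effect of over 75% in size.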
Chain of Rap guanine nucleotide exchange factor 3 (Homo sapiens) (O95398 whole entry, looked up): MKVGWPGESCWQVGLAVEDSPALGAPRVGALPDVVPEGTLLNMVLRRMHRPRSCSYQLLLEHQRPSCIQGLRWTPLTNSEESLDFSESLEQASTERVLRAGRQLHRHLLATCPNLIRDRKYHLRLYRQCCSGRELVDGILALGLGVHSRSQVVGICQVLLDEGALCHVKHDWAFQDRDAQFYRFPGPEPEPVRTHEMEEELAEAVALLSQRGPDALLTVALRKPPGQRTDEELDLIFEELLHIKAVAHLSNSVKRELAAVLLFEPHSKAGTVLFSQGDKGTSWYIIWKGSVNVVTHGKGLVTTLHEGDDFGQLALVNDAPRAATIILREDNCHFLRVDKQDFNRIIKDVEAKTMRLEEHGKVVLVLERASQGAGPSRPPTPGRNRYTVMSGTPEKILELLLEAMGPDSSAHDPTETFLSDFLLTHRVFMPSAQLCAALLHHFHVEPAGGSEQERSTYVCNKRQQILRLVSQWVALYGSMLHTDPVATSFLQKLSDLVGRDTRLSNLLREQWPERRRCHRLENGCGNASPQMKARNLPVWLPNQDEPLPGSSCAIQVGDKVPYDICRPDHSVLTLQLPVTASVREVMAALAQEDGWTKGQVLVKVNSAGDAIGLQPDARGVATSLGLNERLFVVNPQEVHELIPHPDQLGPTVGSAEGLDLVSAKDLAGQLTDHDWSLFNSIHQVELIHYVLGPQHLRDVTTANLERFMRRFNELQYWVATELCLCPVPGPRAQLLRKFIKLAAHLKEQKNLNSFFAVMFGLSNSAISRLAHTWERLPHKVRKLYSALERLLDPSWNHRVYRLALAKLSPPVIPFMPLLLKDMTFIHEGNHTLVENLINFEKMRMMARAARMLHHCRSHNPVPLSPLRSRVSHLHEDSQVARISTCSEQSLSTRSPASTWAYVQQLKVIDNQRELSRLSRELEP
The target of experiment [10] is Rap guanine nucleotide exchange factor 4 (Homo sapiens) (UniProt Q8WZA2). Put plainly: Confirmatory qHTS for agonist of cAMP-regulated guanine nucleotide exchange factor 4 (EPAC2) (AID 1645884).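 Further: nucleotide exchange releases bodipy-GDP from Rap1 and this lowers its fluorescence; nearly all actives have a fitted effect of over 65% in size.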
Chain of Rap guanine nucleotide exchange factor 4 (Homo sapiens) (Q8WZA2 whole entry, looked up): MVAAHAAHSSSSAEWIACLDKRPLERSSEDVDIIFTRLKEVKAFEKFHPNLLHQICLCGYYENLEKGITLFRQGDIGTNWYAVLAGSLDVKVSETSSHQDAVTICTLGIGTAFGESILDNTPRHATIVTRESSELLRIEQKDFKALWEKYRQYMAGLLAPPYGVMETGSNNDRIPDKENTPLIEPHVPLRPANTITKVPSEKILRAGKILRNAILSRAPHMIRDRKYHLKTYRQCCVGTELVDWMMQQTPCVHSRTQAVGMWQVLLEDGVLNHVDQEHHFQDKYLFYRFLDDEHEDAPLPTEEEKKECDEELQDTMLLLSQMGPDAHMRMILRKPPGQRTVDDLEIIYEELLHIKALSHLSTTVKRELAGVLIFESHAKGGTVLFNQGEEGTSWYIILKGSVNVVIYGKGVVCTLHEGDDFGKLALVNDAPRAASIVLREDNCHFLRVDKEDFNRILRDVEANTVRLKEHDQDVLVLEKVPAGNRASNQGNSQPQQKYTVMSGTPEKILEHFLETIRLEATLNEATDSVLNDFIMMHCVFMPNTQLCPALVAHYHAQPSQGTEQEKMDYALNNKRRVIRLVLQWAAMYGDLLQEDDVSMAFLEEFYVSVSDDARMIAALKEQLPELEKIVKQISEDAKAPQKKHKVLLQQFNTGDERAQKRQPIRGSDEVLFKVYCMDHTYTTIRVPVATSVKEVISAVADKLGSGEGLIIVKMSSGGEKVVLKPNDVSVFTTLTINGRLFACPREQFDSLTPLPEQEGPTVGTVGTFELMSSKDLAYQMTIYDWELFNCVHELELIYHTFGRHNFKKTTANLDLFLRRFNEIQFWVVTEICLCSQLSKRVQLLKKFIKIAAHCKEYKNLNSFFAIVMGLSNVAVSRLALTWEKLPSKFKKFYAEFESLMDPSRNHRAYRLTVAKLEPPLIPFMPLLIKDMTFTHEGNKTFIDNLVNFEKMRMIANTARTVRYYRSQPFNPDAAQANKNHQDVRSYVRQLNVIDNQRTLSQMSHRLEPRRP
Experiment [11] deals with Rap guanine nucleotide exchange factor 3 (Homo sapiens) (UniProt O95398). Put plainly: Counterscreen qHTS for antagonist of cAMP-regulated guanine nucleotide exchange factor 3 (EPAC1) (AID 1645888).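 Further: fluorescence loss as bound BODIPY-GDP is released from Rap1B.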 In a few lines: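 Measured: fluorescence of BODIPY-GDP bound to Rap1B, which falls as exchange proceeds. Conditions include 50 uM competing GDP, 5 and 30 min reads, and a later cAMP challenge for antagonist detection.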

Records with an inconclusive call do not appear. A call without a number means that no potency is given here. Active and inactive are the calls of the source. Unless noted, the call rests on the fitted dose curve; in most records, active means well fitted curve in the direction sought with a large enough effect; inconclusive means small, poorly fitted or top-dose-only effect, or another doubt; inactive means no such curve, though single readings can be large; an effect the other way counts as inactive or inconclusive.

Chain of Ubiquitin carboxyl-terminal hydrolase 2 (Homo sapiens) (O75604 whole entry, looked up): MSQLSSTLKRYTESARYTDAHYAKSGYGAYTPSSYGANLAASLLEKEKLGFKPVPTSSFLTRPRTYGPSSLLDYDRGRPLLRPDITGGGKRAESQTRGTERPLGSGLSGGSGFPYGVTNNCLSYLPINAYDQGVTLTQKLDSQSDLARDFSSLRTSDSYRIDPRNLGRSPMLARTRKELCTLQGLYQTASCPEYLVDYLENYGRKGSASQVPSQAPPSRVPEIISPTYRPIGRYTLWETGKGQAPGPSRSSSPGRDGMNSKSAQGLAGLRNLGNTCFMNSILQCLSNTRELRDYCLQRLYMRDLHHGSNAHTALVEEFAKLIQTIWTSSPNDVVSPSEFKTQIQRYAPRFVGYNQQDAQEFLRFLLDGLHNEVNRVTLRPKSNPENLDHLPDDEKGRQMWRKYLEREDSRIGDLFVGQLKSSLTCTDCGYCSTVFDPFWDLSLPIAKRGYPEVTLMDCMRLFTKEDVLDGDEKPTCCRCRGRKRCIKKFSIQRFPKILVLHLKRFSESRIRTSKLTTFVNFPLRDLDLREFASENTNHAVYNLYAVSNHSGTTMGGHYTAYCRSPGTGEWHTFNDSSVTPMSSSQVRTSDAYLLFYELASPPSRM

In the case of `O=S1(=O)N=C(OCc2ccccc2)c2ccccc21`, the Potency result in [1] is “inactive”.
On the same count and under the same terms, as for `CC(C)(C)OC(=O)n1c2ccsc2c2cnn(Cc3ccccc3F)c(=O)c21`, the entry is “inactive”.
With `CC1(C)OB(c2ccc(O)c3ncc(N4CCNCC4)cc23)OC1(C)C`, the Potency was 31.6 µM (active) in [2] and 50.1 µM (active) in [1].
The like results for `O=C(O)c1ccc(O)c2ncc(-c3n[nH]nc3-c3ccccc3)cc12` were, in that order, “inactive” and “inactive”.
Taken in the same sequence, the figures for `c1ccc(-n2ccc(-c3nnc4n3CCCCC4)c2)cc1` were 50.1 µM (active) and 79.4 µM (active).
Consider `COc1cc(Nc2nc(-c3ccncc3)nc3ccccc23)ccc1Cl`, for which the Potency entry in experiment [1] was “inactive”.
Regarding `Cc1ccc2nc3sc(C(=O)NCc4ccco4)cc3cc2c1`, the Potency result in experiment [2] and in experiment [1] was “inactive” throughout.
Turning to `O=C(Nc1nc(-c2ccccc2)cs1)c1ccncc1NS(=O)(=O)c1cccc2cccnc12`, the result in experiment [3] was inactive. For the same molecule, the Potency in [4] is 7.69 µM (active); in experiment [2], 35.5 µM (active).
With `NC[C@@H](O)c1ccc(O)c(O)c1`, the outcome in [5] and in experiment [6] was inactive. Besides, in experiment [7] (at 57.5 µM (top of the series)), the activity change, negative = inhibition was 7.77% (inactive). The max response was 7.41% in [7] (measured here: cell count channel max response) and 16.7% in [7] (measured here: lipid channel max response). In addition, the Potency entry in experiment [2] and in experiment [1] was “inactive” throughout.
For `COc1cc(O)c(C(CC(=O)N2CCC(C)CC2)c2ccc(OC)c(OC)c2)c(OC)c1` (stereo unspecified), the Potency entry in [1] is “inactive”.
On to `CN(CC(=O)Nc1ccc(N2CCOCC2)cc1)Cc1c(O)ccc2ccccc12`, for which, in experiment [2], the Potency entry is “inactive”.
As to `CCOC(=O)c1ccc(-n2cnc3c(c2=N)C(c2cccc(OC)c2)c2c(ccc4ccccc24)O3)cc1` (stereo unspecified), the Potency entry in [1] is “inactive”.
Regarding `Cc1ccc(Cn2ncc3c4sc(C)cc4n(C)c3c2=O)cc1`, the Potency result in experiment [1] was “inactive”.
On to `O=S(=O)(Nc1nccs1)c1ccc(Nc2nc(-c3ccccc3)cs2)cc1`, for which, in experiment [3], the call was inactive. Further, the Potency result in experiment [8] and in [4] was “inactive” throughout. In addition, the Potency in experiment [2] and in experiment [1] was 50.1 µM (active) each time.
With `Cc1c(C(=O)NCC2CCCO2)[nH]c2c1C(=O)CCC2` (stereo unspecified), the Potency result in experiment [1] is “inactive”.
Regarding `NS(=O)(=O)c1ccc(Nc2nc(-c3ccccc3)cs2)cc1`, the Potency entry in [8] is “inactive”. In addition, the Potency in experiment [4] is 21.7 µM (active); in experiment [2], 50.1 µM (active).
For `Cc1ccc(CNc2ncnc3ccc(-c4ccc([C@@H](C)O)o4)cc23)o1`, the Potency entry in experiment [2] and in experiment [1] was “inactive” in each case.
Turning to `COc1ccc2c(c1)Oc1ncn(CCN3CCOCC3)c(=N)c1C2c1ccc(OC)c(OC)c1` (stereo unspecified), the Potency result in experiment [1] is “inactive”.
Still for that read-out and setting: as for `Oc1cccc2cc(CNc3ccccc3F)cnc12`, the entry is “inactive”.
For `N#Cc1ccc(NS(=O)(=O)c2ccc(NC(=O)Cc3ccc(F)c(Cl)c3)cc2)cc1`, the Potency in experiment [4] is 24.3 µM (active). The Potency result in experiment [2] was “inactive”.
As for `COc1ccc(C2=Nn3c(nnc3-c3ccc(OC)cc3)SC2)cc1`, the Potency entry in experiment [1] was “inactive”.
Consider `CC(=O)N1CCc2cc(S(=O)(=O)N3CCN(S(=O)(=O)c4c(F)cccc4F)CC3)ccc21`, for which the Potency result in experiment [1] is “inactive”.
Turning to `N#Cc1ccc(NS(=O)(=O)c2ccc(NC(=O)Cc3ccc(Cl)c(Cl)c3)cc2)cc1`, the Potency in [4] was 7.69 µM (active). Moreover, the Potency result in experiment [2] is “inactive”.
Turning to `Fc1ccccc1-c1nc(NCc2ccc(-c3cccnc3)cc2)c2ccccc2n1`, the Potency entry in [1] is “inactive”.
On the same count and under the same terms, the result for `O=C1CCCC2=C1C1(CCCC1)N=C(Nc1nc3ccccc3n1Cc1ccccc1)N2` reads “inactive”; that for `Cc1nnc(-c2cnn(C)c2N)n1Cc1cncn1C`, “inactive”.
The same measure, in the same setting: as for `FC(F)(F)c1ccccc1-c1nc(NCc2ccc(-c3ccc4c(c3)OCCO4)cc2)c2ccccc2n1`, the entry is “inactive”.
With `NC(=O)C1CCN(c2ncc(Br)s2)CC1`, the Potency in experiment [2] is 50.1 µM (active); in [1] it was 39.8 µM (active).
`Cc1cc(N2C(=O)c3ccccc3C2=O)n[nH]1`: the Potency entry in experiment [1] was “inactive”.
Consider `Cc1ccc(S(=O)(=O)Nc2cc3c(cc2C(=O)Nc2nc(-c4ccccc4)cs2)OCO3)cc1`, for which the call in experiment [3] was inactive. In addition, the Potency was 16.6 µM (active) in experiment [8] and 1.37 µM (active) in experiment [4]. Further, in experiment [2], the Potency result was “inactive”.
Take `O=C(CNC(=O)c1ccc(Cl)cc1)OC(C(=O)Nc1cc(C(F)(F)F)ccc1Cl)c1ccccc1` (stereo unspecified): the Potency result in experiment [1] is “inactive”.
For the molecule `CN(C(=O)c1cccs1)c1cccnc1`, the figures for the Potency in experiment [2] and in experiment [1] were 31.6 µM (active) and 50.1 µM (active), respectively.
For the molecule `Cn1nnnc1Sc1ncnc2scc(-c3ccc4c(c3)OCO4)c12`, in experiment [1], the Potency result was “inactive”.
For the molecule `CC(=O)NC(c1cccs1)c1cc(Br)c2cccnc2c1O` (stereo unspecified), the Potency result in experiment [2] and in experiment [1] was “inactive” each time. The result in [9] and in experiment [11] was inactive. For the same molecule, in experiment [10], the activation is 0% [at 17.1 µM] (inactive).
Regarding `COc1ccccc1Nc1cc2ccccc2c(=O)[nH]1`, the Potency in [2] is 39.8 µM (active).
As to `COc1ccc(-c2csc3ncnc(Sc4nnnn4C)c23)cc1`, the Potency result in experiment [1] is “inactive”.
